{"source": "the supplement of paper PMC10849652", "note": "About 8,800 targets were measured; listed, in parts, are those with a hit and a random draw of the rest. About 0.5% of all pairs of compound and target were hits."}
{"compound": "Cc1cn(-c2cc(NC(=O)c3ccc(C)c(Nc4nccc(-c5cccnc5)n4)c3)cc(C(F)(F)F)c2)cn1 [nilotinib]", "test": "log2 fold change, soluble protein after heating vs DMSO (PISA); higher = thermal stabilisation; K562 lysate, 10 uM; active = over 0.2 and 3.5 SD of the protein, either way, in both replicates (recomputed)", "summary_of_the_method": "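To prepare the extract, K562 pellets were dounce-homogenised in PBS pH 7.4 with 1 mM MgCl2, giving crude material at 1 mg/mL protein. This was treated with 10 μM compound for 30 min, then heated in aliquots for 3 min over 48°C-58°C before pooling and addition of NP-40 to 0.5% at 4°C. Centrifugation at 21,000xg for 90 min left soluble protein in the supernatant, which TMTpro 16plex LC-MS/MS quantified with equalised channel sums. Results are log-two fold changes in thermal stability compared with solvent controls, from duplicates.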"}
{"target": "NPTN (UniProt Q9Y639)", "sequence (Q9Y639 whole entry, looked up)": "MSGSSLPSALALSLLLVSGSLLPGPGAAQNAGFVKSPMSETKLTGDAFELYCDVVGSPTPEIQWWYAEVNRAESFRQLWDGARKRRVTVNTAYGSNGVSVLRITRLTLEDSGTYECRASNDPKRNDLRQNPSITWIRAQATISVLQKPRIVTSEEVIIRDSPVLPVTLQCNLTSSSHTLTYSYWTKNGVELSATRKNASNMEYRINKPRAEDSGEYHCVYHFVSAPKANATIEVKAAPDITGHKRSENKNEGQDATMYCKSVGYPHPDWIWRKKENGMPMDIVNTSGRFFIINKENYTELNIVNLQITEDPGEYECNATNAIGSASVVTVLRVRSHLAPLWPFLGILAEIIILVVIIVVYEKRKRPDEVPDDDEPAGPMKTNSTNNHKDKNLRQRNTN", "log2 fold change": "-0.029 (inactive)"}
{"target": "MXRA7 (UniProt P84157)", "log2 fold change": "-0.307 (inactive)"}
{"target": "NUP205 (UniProt Q92621)", "log2 fold change": "-0.014 (inactive)"}
{"target": "NEBL (UniProt O76041)", "log2 fold change": "-0.024 (inactive)"}
{"target": "NUDT4 (UniProt Q9NZJ9)", "sequence (Q9NZJ9 whole entry, looked up)": "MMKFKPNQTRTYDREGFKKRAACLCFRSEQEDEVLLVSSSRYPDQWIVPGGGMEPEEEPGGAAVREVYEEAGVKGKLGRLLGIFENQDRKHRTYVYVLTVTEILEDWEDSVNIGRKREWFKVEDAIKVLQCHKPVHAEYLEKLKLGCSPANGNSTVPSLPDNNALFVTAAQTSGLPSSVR", "log2 fold change": "0.115 (inactive)"}
{"target": "NFAT5 isoform 5 (UniProt O94916)", "log2 fold change": "-0.012 (inactive)"}
{"target": "MSH3 (UniProt P20585)", "log2 fold change": "-0.007 (inactive)"}
{"target": "NFATC2 (UniProt Q13469)", "log2 fold change": "-0.001 (inactive)"}
{"target": "NT5DC2 isoform 2 (UniProt Q9H857)", "log2 fold change": "0.025 (inactive)"}
{"target": "NR2F2 (UniProt P24468)", "sequence (P24468 whole entry, looked up)": "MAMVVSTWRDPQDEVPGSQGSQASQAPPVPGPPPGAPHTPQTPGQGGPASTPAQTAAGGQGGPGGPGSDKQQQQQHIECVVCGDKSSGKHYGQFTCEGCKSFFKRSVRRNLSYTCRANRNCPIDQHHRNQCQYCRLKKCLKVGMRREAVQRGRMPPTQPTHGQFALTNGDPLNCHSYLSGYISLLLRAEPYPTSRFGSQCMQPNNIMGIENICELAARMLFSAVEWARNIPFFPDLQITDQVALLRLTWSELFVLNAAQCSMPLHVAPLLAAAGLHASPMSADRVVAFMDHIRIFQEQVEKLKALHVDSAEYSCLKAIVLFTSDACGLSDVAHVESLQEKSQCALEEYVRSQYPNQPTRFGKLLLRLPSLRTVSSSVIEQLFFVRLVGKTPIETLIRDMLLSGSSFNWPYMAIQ", "log2 fold change": "-0.063 (inactive)"}
{"target": "PANK1 (UniProt Q8TE04)", "log2 fold change": "-0.005 (inactive)"}
{"target": "PAK4 (UniProt O96013)", "log2 fold change": "-0.015 (inactive)"}
{"target": "MSH2 (UniProt P43246)", "log2 fold change": "-0.005 (inactive)"}
{"target": "NSUN2 (UniProt Q08J23)", "log2 fold change": "0.013 (inactive)"}
{"target": "MRPS31 (UniProt Q92665)", "log2 fold change": "-0.005 (inactive)"}
{"target": "PBK (UniProt Q96KB5)", "log2 fold change": "-0.01 (inactive)"}
{"target": "NOSIP (UniProt Q9Y314)", "sequence (Q9Y314 whole entry, looked up)": "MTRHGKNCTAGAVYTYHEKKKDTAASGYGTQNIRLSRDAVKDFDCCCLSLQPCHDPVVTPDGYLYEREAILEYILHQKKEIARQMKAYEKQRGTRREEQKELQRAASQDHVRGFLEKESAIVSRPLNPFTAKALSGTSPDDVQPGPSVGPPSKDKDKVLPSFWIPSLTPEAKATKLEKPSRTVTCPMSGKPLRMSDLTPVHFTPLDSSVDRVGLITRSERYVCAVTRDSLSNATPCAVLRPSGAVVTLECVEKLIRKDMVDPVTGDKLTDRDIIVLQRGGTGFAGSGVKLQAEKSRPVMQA", "log2 fold change": "0.005 (inactive)"}
{"target": "MYO1C (UniProt O00159)", "log2 fold change": "0.019 (inactive)"}
{"target": "NAA30 (UniProt Q147X3)", "sequence (Q147X3 whole entry, looked up)": "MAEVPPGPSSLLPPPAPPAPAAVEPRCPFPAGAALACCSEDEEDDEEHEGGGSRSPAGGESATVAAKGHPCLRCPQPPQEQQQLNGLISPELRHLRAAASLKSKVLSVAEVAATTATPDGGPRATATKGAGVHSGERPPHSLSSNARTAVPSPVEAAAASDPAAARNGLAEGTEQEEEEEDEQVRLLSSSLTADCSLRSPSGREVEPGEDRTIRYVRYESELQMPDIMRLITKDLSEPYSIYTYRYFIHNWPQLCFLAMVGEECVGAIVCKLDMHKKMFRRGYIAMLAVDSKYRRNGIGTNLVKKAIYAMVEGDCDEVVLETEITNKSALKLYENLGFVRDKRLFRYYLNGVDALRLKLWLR", "log2 fold change": "-0.036 (inactive)"}
{"target": "MTCH2 (UniProt Q9Y6C9)", "sequence (Q9Y6C9 whole entry, looked up)": "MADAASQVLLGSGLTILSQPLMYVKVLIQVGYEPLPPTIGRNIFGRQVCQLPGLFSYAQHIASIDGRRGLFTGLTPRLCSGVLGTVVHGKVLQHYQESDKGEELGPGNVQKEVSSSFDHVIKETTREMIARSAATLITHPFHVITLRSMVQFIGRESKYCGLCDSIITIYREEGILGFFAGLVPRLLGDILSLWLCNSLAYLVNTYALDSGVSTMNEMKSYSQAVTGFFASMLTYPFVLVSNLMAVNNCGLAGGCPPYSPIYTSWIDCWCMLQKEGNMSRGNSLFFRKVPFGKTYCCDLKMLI", "log2 fold change": "0.044 (inactive)"}
{"target": "PARD3 (UniProt Q8TEW0)", "sequence (Q8TEW0 whole entry, looked up)": "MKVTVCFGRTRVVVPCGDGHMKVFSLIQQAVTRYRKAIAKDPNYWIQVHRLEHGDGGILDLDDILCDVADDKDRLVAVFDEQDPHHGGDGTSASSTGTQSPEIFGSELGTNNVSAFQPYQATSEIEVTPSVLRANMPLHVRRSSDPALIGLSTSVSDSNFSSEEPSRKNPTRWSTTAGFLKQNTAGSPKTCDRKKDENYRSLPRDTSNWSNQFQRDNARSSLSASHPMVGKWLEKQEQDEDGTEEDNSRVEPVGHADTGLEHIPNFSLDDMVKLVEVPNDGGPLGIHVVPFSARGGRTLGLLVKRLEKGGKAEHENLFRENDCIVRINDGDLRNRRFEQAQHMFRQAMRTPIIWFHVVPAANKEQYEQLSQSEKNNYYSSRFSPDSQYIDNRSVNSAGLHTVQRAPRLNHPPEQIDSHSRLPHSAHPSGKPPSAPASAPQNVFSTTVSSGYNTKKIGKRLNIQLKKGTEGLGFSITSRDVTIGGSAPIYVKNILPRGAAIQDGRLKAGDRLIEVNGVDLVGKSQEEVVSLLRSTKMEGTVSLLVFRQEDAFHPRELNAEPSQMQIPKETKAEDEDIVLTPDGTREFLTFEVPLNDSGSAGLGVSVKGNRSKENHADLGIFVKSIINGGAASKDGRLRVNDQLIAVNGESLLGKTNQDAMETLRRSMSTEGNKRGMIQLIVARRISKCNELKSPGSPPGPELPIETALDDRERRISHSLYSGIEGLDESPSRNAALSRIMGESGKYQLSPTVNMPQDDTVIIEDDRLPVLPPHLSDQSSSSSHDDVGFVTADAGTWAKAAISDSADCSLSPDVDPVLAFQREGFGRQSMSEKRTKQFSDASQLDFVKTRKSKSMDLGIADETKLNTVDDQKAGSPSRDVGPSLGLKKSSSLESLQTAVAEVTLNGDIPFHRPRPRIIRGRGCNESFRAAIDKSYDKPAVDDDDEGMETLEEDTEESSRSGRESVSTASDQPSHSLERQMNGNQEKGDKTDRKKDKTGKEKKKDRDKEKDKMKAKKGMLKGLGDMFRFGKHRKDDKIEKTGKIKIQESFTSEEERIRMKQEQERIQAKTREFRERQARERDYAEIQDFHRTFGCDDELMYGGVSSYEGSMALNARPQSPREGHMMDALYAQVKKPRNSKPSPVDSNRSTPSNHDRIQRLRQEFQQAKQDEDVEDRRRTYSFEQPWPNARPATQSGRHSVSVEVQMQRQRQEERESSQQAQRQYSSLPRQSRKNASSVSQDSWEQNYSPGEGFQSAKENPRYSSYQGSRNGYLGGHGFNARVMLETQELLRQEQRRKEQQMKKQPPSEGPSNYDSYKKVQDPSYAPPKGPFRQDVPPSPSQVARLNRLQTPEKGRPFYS", "log2 fold change": "-0.114 (inactive)"}
{"target": "NLRP2 (UniProt Q9NX02)", "log2 fold change": "-0.002 (inactive)"}
{"target": "ORC2 (UniProt Q13416)", "log2 fold change": "0 (inactive)"}
{"target": "NOSTRIN (UniProt Q8IVI9)", "sequence (Q8IVI9 whole entry, looked up)": "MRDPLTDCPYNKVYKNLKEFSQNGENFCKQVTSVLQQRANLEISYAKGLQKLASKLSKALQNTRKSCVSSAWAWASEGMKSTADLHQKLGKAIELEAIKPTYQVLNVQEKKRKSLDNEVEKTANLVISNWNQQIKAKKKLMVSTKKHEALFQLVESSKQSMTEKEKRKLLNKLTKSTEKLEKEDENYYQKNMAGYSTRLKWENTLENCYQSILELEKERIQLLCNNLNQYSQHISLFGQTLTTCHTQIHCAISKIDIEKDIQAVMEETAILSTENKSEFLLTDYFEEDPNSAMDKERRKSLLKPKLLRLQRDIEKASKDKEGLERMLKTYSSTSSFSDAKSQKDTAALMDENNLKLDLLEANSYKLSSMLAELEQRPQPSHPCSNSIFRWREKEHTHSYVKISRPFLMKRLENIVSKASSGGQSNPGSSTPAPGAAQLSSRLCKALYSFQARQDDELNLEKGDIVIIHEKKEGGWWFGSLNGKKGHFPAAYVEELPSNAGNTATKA", "log2 fold change": "-0.015 (inactive)"}
{"target": "OSBPL1A (UniProt Q9BXW6)", "log2 fold change": "-0.07 (inactive)"}
{"target": "PAN2 isoform 2 (UniProt Q504Q3)", "sequence (Q504Q3 whole entry, looked up)": "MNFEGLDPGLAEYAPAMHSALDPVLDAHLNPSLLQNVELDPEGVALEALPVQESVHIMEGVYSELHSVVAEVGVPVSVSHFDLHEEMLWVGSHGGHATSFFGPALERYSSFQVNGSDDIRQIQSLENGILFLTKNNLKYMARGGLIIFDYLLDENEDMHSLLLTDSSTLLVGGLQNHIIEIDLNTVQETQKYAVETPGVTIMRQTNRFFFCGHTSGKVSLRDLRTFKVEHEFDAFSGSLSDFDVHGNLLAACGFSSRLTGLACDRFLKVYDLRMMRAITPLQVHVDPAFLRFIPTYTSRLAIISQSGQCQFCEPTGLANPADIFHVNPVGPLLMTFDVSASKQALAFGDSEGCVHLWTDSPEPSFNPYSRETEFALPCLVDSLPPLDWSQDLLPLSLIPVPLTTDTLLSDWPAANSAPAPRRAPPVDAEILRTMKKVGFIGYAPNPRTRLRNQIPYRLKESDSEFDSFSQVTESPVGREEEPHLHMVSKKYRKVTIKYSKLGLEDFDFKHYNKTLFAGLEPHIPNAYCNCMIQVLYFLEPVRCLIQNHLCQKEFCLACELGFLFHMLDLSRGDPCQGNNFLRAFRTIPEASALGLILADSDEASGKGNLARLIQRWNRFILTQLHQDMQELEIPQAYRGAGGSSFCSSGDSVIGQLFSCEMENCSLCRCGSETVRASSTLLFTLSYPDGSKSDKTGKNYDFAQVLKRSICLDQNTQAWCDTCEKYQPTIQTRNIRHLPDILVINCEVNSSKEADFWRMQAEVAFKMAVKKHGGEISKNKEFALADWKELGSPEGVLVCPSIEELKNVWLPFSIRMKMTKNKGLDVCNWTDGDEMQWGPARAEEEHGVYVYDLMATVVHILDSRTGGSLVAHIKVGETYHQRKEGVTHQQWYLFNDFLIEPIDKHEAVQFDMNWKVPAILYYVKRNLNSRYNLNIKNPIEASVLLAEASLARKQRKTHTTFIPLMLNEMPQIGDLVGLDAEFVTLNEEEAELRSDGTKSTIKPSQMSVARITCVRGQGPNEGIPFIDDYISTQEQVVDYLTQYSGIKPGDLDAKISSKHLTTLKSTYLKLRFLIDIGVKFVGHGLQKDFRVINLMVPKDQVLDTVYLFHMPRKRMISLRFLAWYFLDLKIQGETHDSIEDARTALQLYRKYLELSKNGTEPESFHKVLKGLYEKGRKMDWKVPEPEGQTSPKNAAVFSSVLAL", "log2 fold change": "0.072 (inactive)"}
{"target": "NOC2L (UniProt Q9Y3T9)", "log2 fold change": "0.027 (inactive)"}
{"target": "N4BP2 (UniProt Q86UW6)", "log2 fold change": "0.026 (inactive)"}
{"target": "NPM3 (UniProt O75607)", "log2 fold change": "-0.039 (inactive)"}
{"target": "PAGE2B (UniProt Q5JRK9)", "log2 fold change": "0.036 (inactive)"}
{"target": "NOCT (UniProt Q9UK39)", "log2 fold change": "-0.045 (inactive)"}
{"target": "NBN (UniProt O60934)", "log2 fold change": "0.004 (inactive)"}
{"target": "MSH6 (UniProt P52701)", "log2 fold change": "-0.005 (inactive)"}
{"target": "NELFCD (UniProt Q8IXH7)", "log2 fold change": "-0.024 (inactive)"}
{"target": "NARS2 (UniProt Q96I59)", "log2 fold change": "0.019 (inactive)"}
